Data from PubChem BioAssay (Tox21).
Inconclusive results are not listed. The source made the active and inactive calls. Unless noted, the call rests on the fitted dose curve; in most records, active means well fitted curve in the direction sought with a large enough effect in the repeat runs; inconclusive means weak or mixed curves; inactive means no such curve, though single readings can be large; an effect the other way counts as inactive or inconclusive.

Assays:
[1] = biological target: Thyrotropin receptor (Homo sapiens) (UniProt P16473); assay: qHTS assay to identify small molecule agonists of the thyroid stimulating hormone receptor (TSHR) signaling pathway (AID 1224843; calls by dose curve; further: nearly all actives have a fitted effect of over 45% in size)
In short: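 Screening of the Tox21 10K collection used HEK293 cells engineered with TSHR at 800 cells per well. After a 30-min room-temperature compound exposure, HTRF cAMP reagents were added and fluorescence recorded 1 h later.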

[2] = qHTS assay to identify small molecule agonists of the hypoxia (HIF-1) signaling pathway - cell viability counter screen (AID 1224844; calls by dose curve; further: nearly all actives have a fitted effect of over 50% in size)
In short: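 Cells (HRE-bla ME-180, 2,000 per well) sat 5 hrs at 37C, got compound for 17 hrs, were read for CCF4-AM FRET, and were finally lysed with CellTiter-Glo for a 30 min room-temperature luminescence read.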

[3] = qHTS assay to identify small molecule agonists of H2AX (AID 1224845; active means well fitted activation curve with a large enough effect in the signal ratio in the repeat runs, not every such curve was filed as active; the % refers to the signal ratio)
In short: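 Phospho-H2AX Ser139 measured by HTRF (ex 320 nm; em 665 and 620 nm) after 24 hr antibody incubation. Compounds, 15 concentrations, 0.76% DMSO, were applied to CHO-K1 cells for 3hr at 37C before lysis.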

[4] = qHTS assay to identify small molecule agonists of the hypoxia (HIF-1) signaling pathway (AID 1224846; active means well fitted activation curve with a large enough effect in the signal ratio in the repeat runs, not every such curve was filed as active; the % refers to the signal ratio)
In short: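 A low-serum medium (0.5% dialyzed FBS) holding 2,000 HRE-bla ME-180 cells per well is preincubated for 5 hrs, dosed with compounds by pintool, and kept a further 17 hrs at 37C, 5% CO2 before CCF4-AM FRET detection of beta-lactamase.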

[5] = qHTS assay to identify small molecule agonists of H2AX - cell viability counter screen (AID 1224847; calls by dose curve; further: top concentration of the series differs between compounds; nearly all actives have a fitted effect of over 30% in size)
In short: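 Quantitative HTS viability measurement: CHO-K1 wild-type cells in serum (10% FBS) medium, short 3 hr drug exposure at 37C with 0.76% DMSO, CellTiter-Glo luminescent detection.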

[6] = qHTS RealTime-Glo MT Cell Viability Assay in HepG2 cells - 24 hour (AID 1224867); further: nearly all actives have a fitted effect of over 50% in size
In short: (§1)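 Compound treatment began 5 h after plating HepG2 cells (600/well) with NanoLuc luciferase and prosubstrate. Plates stayed at 37 C for 40 h; luminescence was captured at six time points, 0 h through 40 h.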

[7] = qHTS RealTime-Glo MT Cell Viability Assay in HEK293 cells - 32 hour (AID 1224868); further: top concentration of the series differs between compounds; nearly all actives have a fitted effect of over 50% in size
In short: (§2)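 Quantitative high-throughput screen of the Tox21 10K library in HEK293: cells and RealTime-Glo reagents plated together, compound added at 5 h, luminescence monitored through 40 h at 37 C.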

[8] = A CellTox Green Cytotoxicity Assay to monitor cytotoxicity in HEK293 cells - 0 hour (AID 1224869); further: nearly all actives have a fitted effect of over 50% in size
In short: (§3)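 Fluorescence intensity, read at 0, 8, 16, 24, 32 and 40 h of compound treatment, reflected dye binding to DNA of dead HEK293 cells; compounds (23 nL, DMSO) were added 5 h after plating cells with reagent.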

[9] = qHTS RealTime-Glo MT Cell Viability Assay in HepG2 cells - 40 hour (AID 1224870); further: nearly all actives have a fitted effect of over 50% in size
In short: (§4)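 Real-time viability: cells seeded at 600 per well together with NanoLuc and cell-permeant prosubstrate, compounds added after 5 h incubation. Luminescence tracked at 0, 8, 16, 24, 32 and 40 h of exposure.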

[10] = A CellTox Green Cytotoxicity Assay to monitor cytotoxicity in HEK293 cells - 40 hour (AID 1224871); further: nearly all actives have a fitted effect of over 45% in size
In short: as §3

[11] = qHTS RealTime-Glo MT Cell Viability Assay in HEK293 cells - 16 hour (AID 1224872)
In short: as §2

[12] = qHTS RealTime-Glo MT Cell Viability Assay in HepG2 cells - 8 hour (AID 1224873); further: nearly all actives have a fitted effect of over 55% in size
In short: as §4

[13] = qHTS RealTime-Glo MT Cell Viability Assay in HEK293 cells - 40 hour (AID 1224874); details: RealTime-Glo luminescence; max response: stronger effect = lower value; further: nearly all actives have a fitted effect of over 50% in size
In short: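 Viable HEK293 cells reduce a cell-permeant prosubstrate; the product diffuses out and is consumed by NanoLuc in the medium to give light. Compounds went in after a 5 h incubation and plates were read over the treatment course.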

[14] = A CellTox Green Cytotoxicity Assay to monitor cytotoxicity in HEK293 cells - 24 hour (AID 1224875); further: nearly all actives have a fitted effect of over 45% in size
In short: as §3

[15] = A CellTox Green Cytotoxicity Assay to monitor cytotoxicity in HepG2 cells - 16 hour (AID 1224876); further: nearly all actives have a fitted effect of over 45% in size
In short: (§5)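 Using 1536-well format, dye-containing HepG2 suspension was seeded, allowed 5 h at 37 C/5% CO2, dosed by pintool with compounds, positive and negative controls, and imaged for fluorescence across 40 h.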

[16] = qHTS RealTime-Glo MT Cell Viability Assay in HepG2 cells - 32 hour (AID 1224877); further: nearly all actives have a fitted effect of over 55% in size
In short: as §1

[17] = A CellTox Green Cytotoxicity Assay to monitor cytotoxicity in HepG2 cells - 24 hour (AID 1224878); further: nearly all actives have a fitted effect of over 45% in size
In short: as §5

[18] = A CellTox Green Cytotoxicity Assay to monitor cytotoxicity in HepG2 cells - 40 hour (AID 1224879); further: nearly all actives have a fitted effect of over 40% in size
In short: as §5

[19] = qHTS assay to identify small molecule antagonists of the estrogen related receptor (ERR) signaling pathway from Tox21 library (AID 1224848); further: nearly all actives have a fitted effect of over 50% in size
In short: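 Antagonist-mode screen of the Tox21 10K library in an NTP-provided ERR reporter cell line; 18 h compound exposure at 37 C, luminescence measured with ONE-Glo.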

[20] = qHTS assay to identify small molecule agonists of the estrogen related receptor (ERR) signaling pathway from Tox21 library (AID 1224849; calls by dose curve; further: nearly all actives have a fitted effect of over 15% in size); details: ERR reporter cell line, ONE-Glo luciferase, 18 h; at 92.4 µM (top of the series) unless noted
In short: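 Screening used an NTP-provided ERR luciferase cell line. Compounds in DMSO were added 6 h after seeding and left 18 h at 37 C before a 30 min ONE-Glo step and luminescence reading.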
On the % scale 0 is the no-effect control and ±100 the full control effect.

Thyrotropin receptor (Homo sapiens), sequence (P16473 whole entry, looked up): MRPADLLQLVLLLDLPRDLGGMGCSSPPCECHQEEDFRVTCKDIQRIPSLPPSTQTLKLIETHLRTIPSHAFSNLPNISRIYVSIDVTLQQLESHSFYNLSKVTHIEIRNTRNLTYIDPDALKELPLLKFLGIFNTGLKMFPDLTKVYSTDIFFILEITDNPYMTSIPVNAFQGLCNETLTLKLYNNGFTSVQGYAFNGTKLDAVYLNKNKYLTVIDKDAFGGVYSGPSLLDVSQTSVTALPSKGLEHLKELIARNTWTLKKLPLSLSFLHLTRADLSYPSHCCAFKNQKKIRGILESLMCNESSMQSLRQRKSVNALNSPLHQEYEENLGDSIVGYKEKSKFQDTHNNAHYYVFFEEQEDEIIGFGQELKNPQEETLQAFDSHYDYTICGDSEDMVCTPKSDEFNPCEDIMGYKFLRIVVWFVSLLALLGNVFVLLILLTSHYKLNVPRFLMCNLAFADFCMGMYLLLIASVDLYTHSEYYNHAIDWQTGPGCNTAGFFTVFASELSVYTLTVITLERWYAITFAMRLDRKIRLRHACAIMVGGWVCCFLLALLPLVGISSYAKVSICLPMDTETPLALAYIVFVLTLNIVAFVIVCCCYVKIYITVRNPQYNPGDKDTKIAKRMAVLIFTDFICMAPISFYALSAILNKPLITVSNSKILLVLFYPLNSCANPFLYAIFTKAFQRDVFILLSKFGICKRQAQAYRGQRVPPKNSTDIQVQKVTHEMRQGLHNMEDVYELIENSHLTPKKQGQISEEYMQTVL

CCCCCCCCCCC1CO1 (stereo not drawn)
inactive: outcome [1] | Potency [2] | outcome [3] | outcome [4] | Potency [5] | outcome [6] | Potency [7] | Potency [8] | Potency [9] | Potency [10] | Potency [11] | outcome [12] | max response [13] 6.25% | Potency [14] | Potency [15] | Potency [16] | Potency [17] | Potency [18]

COC[C@H](c1ccc(C(F)(F)F)cc1)N1CCN(C2(C)CCN(C(=O)c3c(C)ncnc3C)CC2)C[C@H]1C
inactive: outcome [1] | Potency [2] | outcome [3] | Potency [5] | Potency [19] | activity change, positive = activation [20] -5.81% [at 42.5 µM] | outcome [6] | Potency [7] | Potency [8] | Potency [9] | Potency [10] | Potency [11] | outcome [12] | max response [13] -19.9% | Potency [14] | Potency [15] | Potency [16] | Potency [17] | Potency [18]

COc1nc(C)nc(N)n1
inactive: outcome [1] | Potency [2] | outcome [3] | outcome [4] | Potency [5] | outcome [6] | Potency [7] | Potency [8] | Potency [9] | Potency [10] | Potency [11] | outcome [12] | max response [13] -1.44% | Potency [14] | Potency [15] | Potency [17] | Potency [18]

CC(C)(C)CC(C)(C)N
inactive: outcome [1] | Potency [2] | outcome [3] | outcome [4] | Potency [5] | outcome [6] | Potency [8] | Potency [9] | Potency [10] | Potency [11] | outcome [12] | max response [13] 11.1% | Potency [14] | Potency [15] | Potency [16] | Potency [17] | Potency [18]

COC(C(=O)O)c1ccccc1 (stereo not drawn)
inactive: outcome [1] | Potency [2] | outcome [3] | outcome [4] | Potency [5] | outcome [6] | Potency [8] | Potency [9] | Potency [10] | Potency [11] | outcome [12] | max response [13] 2.29% | Potency [14] | Potency [15] | Potency [16] | Potency [17] | Potency [18]

CCCc1ccc(N)cc1
inactive: outcome [1] | Potency [2] | outcome [3] | outcome [4] | Potency [5] | outcome [6] | Potency [9] | Potency [10] | Potency [11] | outcome [12] | max response [13] -1.79% | Potency [14] | Potency [15] | Potency [16] | Potency [17] | Potency [18]

CC1=CC(=O)CCC1
inactive: outcome [1] | Potency [2] | outcome [3] | outcome [4] | Potency [5] | outcome [6] | Potency [8] | Potency [9] | Potency [10] | Potency [11] | outcome [12] | max response [13] -3.69% | Potency [14] | Potency [15] | Potency [17] | Potency [18]

O=[N+]([O-])c1ccc(CCO)cc1
inactive: outcome [1] | Potency [2] | outcome [3] | outcome [4] | Potency [5] | outcome [6] | Potency [7] | Potency [9] | Potency [10] | Potency [11] | outcome [12] | max response [13] -7.45% | Potency [15] | Potency [16] | Potency [17] | Potency [18]

C=CCOc1nc(OCC=C)nc(OCC=C)n1
inactive: outcome [1] | Potency [2] | outcome [3] | outcome [4] | Potency [5] | outcome [6] | Potency [7] | Potency [9] | Potency [10] | Potency [11] | max response [13] 11.1% | Potency [14] | Potency [15] | Potency [16] | Potency [17] | Potency [18]

NCCN1CCNC1=O
inactive: outcome [1] | Potency [2] | outcome [3] | outcome [4] | Potency [5] | outcome [6] | Potency [7] | Potency [8] | Potency [9] | Potency [10] | Potency [11] | outcome [12] | max response [13] 0.993% | Potency [14] | Potency [15] | Potency [16] | Potency [17] | Potency [18]

CN(C)C(=O)Nc1ccccc1
inactive: outcome [1] | Potency [2] | outcome [3] | Potency [5] | Potency [19] | activity change, positive = activation [20] 3.55% | outcome [6] | Potency [7] | Potency [8] | Potency [9] | Potency [10] | Potency [11] | outcome [12] | max response [13] 1.06% | Potency [14] | Potency [15] | Potency [16] | Potency [17] | Potency [18]

COc1ccc(NC(C)=O)cc1
inactive: outcome [1] | Potency [2] | outcome [3] | outcome [4] | Potency [5] | outcome [6] | Potency [8] | Potency [9] | Potency [10] | Potency [11] | outcome [12] | max response [13] -7.34% | Potency [15] | Potency [17] | Potency [18]

Cc1ccc(N)cc1[N+](=O)[O-]
inactive: outcome [1] | Potency [2] | outcome [3] | outcome [4] | Potency [5] | outcome [6] | Potency [7] | Potency [8] | Potency [9] | Potency [10] | Potency [11] | outcome [12] | max response [13] -16.8% | Potency [15] | Potency [16] | Potency [17] | Potency [18]

Nc1nc(F)nc2c1ncn2[C@@H]1O[C@H](CO)[C@@H](O)[C@@H]1O
inactive: outcome [1] | Potency [2] | outcome [3] | outcome [4] | Potency [5] | outcome [6] | Potency [7] | Potency [9] | Potency [10] | Potency [11] | max response [13] -1.6% | Potency [14] | Potency [15] | Potency [17] | Potency [18]

FC(F)(F)C(F)(F)C(F)(F)C(F)(F)C(F)(F)C(F)(F)C(F)(F)C(F)(F)C(F)(F)C(F)(F)F
inactive: activation [1] 1.03% [at 8.39 µM] | activity change, negative = cytotoxicity [2] -0.544% [at 6.97 µM] | activation (H2AX phosphorylation) [3] -0.945% [at 14 µM] | activation [4] -1.11% [at 7.01 µM] | activity change, negative = cytotoxicity [5] 0.329% [at 14 µM] | activity change, negative = cytotoxicity [6] -0.167% [at 6.97 µM] | activity change, negative = cytotoxic [7] -3.25% [at 6.97 µM] | cytotoxicity [8] -6.11% [at 6.97 µM] | activity change, negative = cytotoxic [9] -1.18% [at 6.97 µM] | cytotoxicity increase [10] -18% [at 6.97 µM] | activity change, negative = cytotoxicity [11] -4.72% [at 6.97 µM] | viability change, negative = cytotoxic [12] 3.63% [at 6.97 µM] | max response [13] -1.44% | cytotoxicity increase [15] 1.39% [at 6.97 µM] | activity change, negative = cytotoxic [16] -2.37% [at 6.97 µM] | cytotoxicity [17] 4.69% [at 6.97 µM] | cytotoxicity increase [18] 1.66% [at 6.97 µM]
